Bioassay records (PubChem BioAssay)
TPT1 inh: blocks Candida albicans tRNA 2'-phosphotransferase. recombinant caTPT1, FP RNA substrate dephosphorylation. inhibition, % at 5 µM. hit rate 0.81% among 300,000. AID 1962;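 active = inhibition above the mean of all tested compounds plus 3 SD, set per screening campaign, cut at about 24% in these data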;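 also: plate controls were DMSO alone for no effect and ferristatin control at 100 nM for full effect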
CendR NRP1 mod: modulators of CendR peptide binding to human neuropilin-1 | O14786 | FAM-RPARPAR peptide binding to NRP-1, fluorescence polarization | inhibition, % at 25 µM | hit rate 0.85% among 360,000 | AID 602438;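 active = inhibition or corrected inhibition above about 18%, plus a signal ratio from 0.5 to 1.5, limit read from the data, passing the limit was not always enough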
PHOSPHO1 inh: blocks human PHOSPHO1 phosphatase activity. hit rate 1.1% among 290,000. AID 1565. recombinant PHOSPHO1, absorbance phosphatase assay. inhibition, % at 13.3 µM; in the data active = inhibition above about 60%
Fh CTSL1 inh: cathepsin L1 inhibition, PFM18AAP counter-screen. recombinant F. hepatica cathepsin L1, Z-Leu-Arg-MCA fluorescence. inhibition, % at 5.96 µM. hit rate 0.49% among 300,000. AID 1906;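 active = inhibition above the mean of all tested compounds plus 3 SD, set per screening campaign, cut at about 17% in these data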;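 also: 0% = plate median of test compound wells and 100% = 1 µM Z-Phe-Ala-diazomethylketone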
HNF4A DNA FP: change in binding of human HNF4 alpha to DNA; hit rate 0.3% among 360,000; activity change, % at 10 µM; HNF4a-FITC DNA binding, fluorescence polarization, 1 h; P41235; in the data active = activity change above about 30%, passing the limit was not always enough
Target sequence (P41235 whole entry, looked up): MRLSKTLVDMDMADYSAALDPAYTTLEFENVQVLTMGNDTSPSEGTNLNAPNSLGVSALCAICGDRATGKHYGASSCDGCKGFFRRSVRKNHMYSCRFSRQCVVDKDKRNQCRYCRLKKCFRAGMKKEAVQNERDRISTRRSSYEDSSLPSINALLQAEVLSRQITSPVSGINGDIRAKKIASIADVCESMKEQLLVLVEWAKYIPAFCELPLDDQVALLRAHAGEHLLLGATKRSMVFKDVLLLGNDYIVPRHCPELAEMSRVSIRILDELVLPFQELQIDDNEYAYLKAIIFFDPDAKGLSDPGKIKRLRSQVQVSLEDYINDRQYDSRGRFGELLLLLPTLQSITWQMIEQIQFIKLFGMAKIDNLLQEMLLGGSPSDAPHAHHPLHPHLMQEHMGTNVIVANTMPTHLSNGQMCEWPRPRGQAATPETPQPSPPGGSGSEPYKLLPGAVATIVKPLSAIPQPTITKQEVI
Rpn11 block: inhibitors of human proteasome Rpn11; inhibition, % at 20 µM; human 26S proteasome, Ub4-pepOG fluorescence polarization; 20S core pre-blocked with epoxomicin; hit rate 0.59% among 360,000; O00487;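 active = inhibition at 20 µM, scaled to each plate's controls, above about 33%, limit read from the data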
* hit, by the source's call; nt = not tested or not shown. Most compounds without a hit are left out; they make up all but 3.3% or so of the library.

SMILES	TPT1 inh	CendR NRP1 mod	PHOSPHO1 inh	Fh CTSL1 inh	HNF4A DNA FP	Rpn11 block
CN(C)S(=O)(=O)c1cccc(-c2nnc(SCc3cc(Cl)cc4c3OCOC4)n2N)c1	-1	-10	99*	-6	3	1
Cc1cc(C)cc(-n2nnc(C(=O)NCc3ccc4c(c3)OCO4)c2N)c1	9	-6	-2	-2	0	8
COc1ccc(C(=O)NC2CC3CCCC(C2)N3Cc2ccccc2)c(OC)c1 (centres undefined)	-1	4	-24	0	-1	-3
CCn1c(C)cc(/C=C2\NC(=O)N(Cc3ccccc3)C2=O)c1C	1	-3	70*	2	1	0
Cc1ccc(S(=O)C(c2ccccc2)c2ccccc2)cc1 (centres undefined)	nt	20*	nt	nt	-3	2
Cc1ccc(C(=O)OCc2cc3ccccc3[nH]c2=O)cc1	1	-4	-3	0	1	0
Clc1ccc(-n2nnnc2SCc2c(-c3ccccc3)nc3sccn23)cc1	5	2	98*	-4	2	7
CCOC(=O)CN1NC2(CCC(C(C)(C)C)CC2)NC1=S (centres undefined)	2	-2	56	1	2	-6
CC(=O)Nc1ccc(NC(=O)CSc2nccn2Cc2ccccc2)cc1	3	2	31	-3	2	-6
Cn1c(=O)cc2c3c(c(N4CCCCC4)ccc31)C(=O)c1ccccc1-2	-44	58*	20	-1	-84	-118
CCOC(=O)N1CCC(=NNc2nc3ccccc3s2)CC1	0	3	43	0	2	-6
CCOc1cccc(CNCc2ccncc2)c1	nt	-6	62*	nt	-4	-1
O=C(Cn1cc(C(=S)N2CCOCC2)c2ccccc21)N1CCOCC1	-4	7	2	1	2	-5
O=C(NC1CCCCC1)N1CCN(Cc2ccco2)CC1	3	-4	23	-3	-1	4
O=C(O)CCCC(=O)N1CCc2cc(S(=O)(=O)N3CCc4ccccc43)ccc21	2	30*	0	5	0	5
Cc1ccc(-n2ncc3c2ncn2c(C)nnc32)cc1C	2	3	60*	-3	-2	-3
CCn1cc(/C=C/C(=O)c2ccc(O)cc2)c(C)n1	-3	-32	60*	3	2	0
COC(=O)C(C)(C)ONC(=O)Nc1ccc([N+](=O)[O-])cc1	-10	7	61*	1	-1	-9
COc1cccc(C2/C(=C(/O)c3ccccc3)C(=O)C(=O)N2CCCC(=O)O)c1 (centres undefined)	nt	29*	35	nt	0	-2
CCNC(=O)C(CC(C)C)NC(=O)C(CO)NC(=O)C1CCC(=O)N1 (centres undefined)	3	1	19	1	5	-4
O=C(NCc1ccon1)C1CCC(=O)N(Cc2cccc(C(F)(F)F)c2)C1 (centres undefined)	-3	6	32	0	0	1
Cc1ccc(C2(c3noc(CN(C)Cc4cnn(C)c4)n3)CCCC2)cc1	-8	34*	57	-1	8	-1
CCOC(=O)C1CCCCN1Cc1ccc(F)cc1 (centres undefined)	-2	3	-9	-4	3	0
Nc1c(C(=O)Nc2ccccc2)sc2nc3c(c(-c4ccco4)c12)CCCC3	6	-23	-60	3	3	6
Cn1c(SCC(=O)N2CCOCC2)nnc1-c1ccncc1	0	-3	19	1	0	-2
SMILES	TPT1 inh	CendR NRP1 mod	PHOSPHO1 inh	Fh CTSL1 inh	HNF4A DNA FP	Rpn11 block
COc1cc(CN2CCC(C(=O)NC3CCCC3)CC2)ccc1O	1	0	19	-2	2	-1
COc1ccc2cc(/C=C/C(=O)c3ccco3)c(Cl)nc2c1	17	nt	12	0	nt	nt
CN1c2cccc3cccc(c23)N(C)C1c1cccs1	-9	-5	26	3	0	-6
Nn1c(SCC(=O)Nc2ccc3c(c2)OCCO3)nnc1C(F)(F)F	0	13	91*	-3	-1	-4
O=C(NCCSc1ccccn1)c1ccc(Cl)cc1Cl	1	0	-5	-1	6	-12
S=c1[nH]nc(Cc2cccc3ccccc23)n1-c1ccccc1	1	12	94*	0	0	-1
CCOc1cc(N2CCOCC2)c(OCC)cc1NC(=O)COC(=O)C1CCCN1S(=O)(=O)c1ccccc1F (centres undefined)	nt	-3	nt	nt	0	4
O=[N+]([O-])c1ccc(-c2csc3[n+]2CCS3)cc1	-2	-12	80*	-1	0	-6
O=c1c(/C=N/Nc2ccccc2)c(Sc2nnnn2-c2ccccc2)nc2ccccn12	nt	133	93*	nt	-7	nt
Cc1ccc(C(=O)OCC(=O)NCCNC(=O)COC(=O)c2ccc(C)s2)s1	-4	-10	nt	4	0	-5
C/C=C(/C)C(=O)O[C@@H]1c2cc(OC)c(OC)c(OC)c2-c2c(cc3c(c2OC)OCO3)C[C@H](C)[C@]1(C)O	-3	28*	18	2	5	-3
CCn1c(COc2ccccc2C)nnc1SCC(=O)CC(=O)Nc1ccccc1	2	-15	69*	25*	3	0
CCOC(=O)c1c(NC(=O)COc2ccccc2C#N)sc2c1CC(C)(C)NC2(C)C	3	22*	14	-1	4	8
Cc1ccc(NC(=O)COC(=O)C(CC(C)C)N2C(=O)C3CC=CCC3C2=O)c(C)c1 (centres undefined)	-4	1	11	17*	-1	0
CC(C)C(OC(=O)c1cccs1)C(=O)NCc1cccs1 (centres undefined)	2	-6	11	-11	3	1
NC(=O)c1cc(Cc2ccccc2)sc1NC(=O)c1ccco1	-3	-7	24	-1	0	-18
O=C(O)C1CCN(C(=O)c2ccc(Cl)cc2)CC1	-6	25*	8	2	-1	-5
COc1ccc(Cl)cc1NC(=O)CCc1nc(-c2ccccc2F)no1	0	46*	28	-3	0	6
Cc1ccc(S(=O)(=O)NNc2nc3ccccc3nc2C(F)(F)F)cc1	-2	-7	92*	1	0	-2
CCOC(=O)C1=C(COC(=O)Cc2ccccc2F)NC(=O)NC1C (centres undefined)	-2	-7	nt	0	-4	-4
CCN(CC)S(=O)(=O)c1cc(NC(=O)COC(=O)CCc2nc3ccccc3s2)ccc1C	0	-2	16	-10	-1	3
CC(C)CN=CC1=C(O)c2ccccc2C1=O	0	23*	13	0	-1	13
COc1cc(OC)c(/C=N/NC(N)=S)cc1Br	-2	1	-2	74*	0	-5
